# The supplement of paper PMC3334620
# Over roughly 33,000 sequences, “E-score (-0.5 to 0.5)” has its median near -0.043; the highest 2% begin near 0.37. The entries come from a sample that favours the highest values as a whole.
# Molecular target: T1, Upc2 (UniProt Q12151)
# T1 sequence: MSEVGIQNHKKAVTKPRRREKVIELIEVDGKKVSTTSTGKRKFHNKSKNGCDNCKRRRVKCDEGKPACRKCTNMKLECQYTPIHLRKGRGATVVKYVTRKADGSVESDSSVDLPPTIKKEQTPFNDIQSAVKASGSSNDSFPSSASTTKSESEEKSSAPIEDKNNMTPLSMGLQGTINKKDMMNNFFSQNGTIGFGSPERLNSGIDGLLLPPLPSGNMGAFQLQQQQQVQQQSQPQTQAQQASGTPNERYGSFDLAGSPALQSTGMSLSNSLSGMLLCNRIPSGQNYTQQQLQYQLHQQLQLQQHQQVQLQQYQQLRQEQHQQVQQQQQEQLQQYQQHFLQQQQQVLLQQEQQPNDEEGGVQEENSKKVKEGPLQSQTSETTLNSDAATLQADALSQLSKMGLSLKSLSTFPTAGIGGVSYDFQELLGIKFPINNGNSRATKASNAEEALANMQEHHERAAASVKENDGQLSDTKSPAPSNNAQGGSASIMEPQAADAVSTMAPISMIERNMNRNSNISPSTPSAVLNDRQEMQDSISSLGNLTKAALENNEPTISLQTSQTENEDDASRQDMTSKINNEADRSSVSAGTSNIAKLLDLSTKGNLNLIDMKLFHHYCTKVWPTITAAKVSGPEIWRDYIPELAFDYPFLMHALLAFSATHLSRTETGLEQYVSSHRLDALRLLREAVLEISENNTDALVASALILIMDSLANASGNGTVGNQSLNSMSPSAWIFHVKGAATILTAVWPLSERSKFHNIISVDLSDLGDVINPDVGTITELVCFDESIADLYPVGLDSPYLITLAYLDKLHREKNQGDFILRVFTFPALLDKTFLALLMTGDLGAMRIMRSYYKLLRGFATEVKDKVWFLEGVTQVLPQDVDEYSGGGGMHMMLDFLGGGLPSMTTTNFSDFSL
# Assay: PBM E-score (8-mer binding enrichment) (E-score (-0.5 to 0.5)); higher = stronger / more preferred TF binding
# Settings: protein concentration: 200 nM; construct: GST-full length
# Outline: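 Universal all-10-mer Agilent arrays, fresh or stripped once, were converted to double-stranded form by primer extension. GST-tagged yeast transcription factors from PURExpress in vitro transcription/translation, full-length or DNA-binding domain only, were applied at about 100-200 nM and detected with fluorescent anti-GST. After masliner normalisation, the Universal PBM Analysis Suite scored each ungapped eight-base word together with its reverse complement by E-score.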
row,Sequence,PBM E-score
1,ACGAGTTC,0.342
2,TACGTATA,0.423
3,AACGAGAA,0.422
4,GTGTATAA,0.138
5,GCCAAACA,-0.0676
6,AAATAGAA,-0.0216
7,ACGAGATC,0.408
8,GTTAACGA,0.442
9,GAATTTGA,-0.0533
10,CCCAGCCA,-0.0649
11,AAGACCCT,-0.239
12,GATCACAA,-0.0358
13,GAACCATA,-0.072
14,ATCGTACC,0.455
15,CAACGGGC,0.00552
16,GTTACGAA,0.409
17,GCGTTCAA,0.173
18,CCTGAACC,-0.146
19,ACTACCAG,-0.0238
20,ATTACCAA,-0.131
21,ATCTCCTG,-0.0597
22,CGTCGTCA,0.055
23,CTCTATAC,0.397
24,AATCGCAA,0.0942
25,CCGTACCG,0.389
26,ACCGAAGG,0.0458

row,Sequence,PBM E-score
1,ACGAGGCA,0.408
2,ATTGTACG,0.428
3,GCAATTAC,-0.0538
4,ATGTACGG,0.373
5,CGTATGGC,0.413
6,TAAGAAGA,0.11
7,CCGTAAAA,0.374
8,AACGATGC,0.352
9,GCTCCTAC,0.0461
10,TAATTACA,-0.0323
11,AAGATCGG,-0.0541
12,AGCGTTAC,0.0438
13,CTCGTTTC,0.452
14,CCTAAACA,-0.063
15,GGGTTCAA,-0.157
16,ATAGTTTC,-0.0466
17,AACGAGGT,0.448
18,CCGGGCTA,-0.18
19,ACGAGCCC,0.358
20,AGCCAATC,-0.0383
21,CTTCGCTC,0.208
22,GTGGACAC,-0.158
23,GCGTATTA,0.0994
24,ACGTAACA,-0.0115
25,ATTGGATG,0.03
26,GGTAGTTA,-0.14

row,Sequence,PBM E-score
1,GCTTACAA,-0.0171
2,AGTTTCAT,0.0688
3,CATCGTGC,0.054
4,ACTTTTCA,-0.0685
5,AGTAAACA,0.0452
6,GAAACAAA,0.0262
7,AAATTTAA,0.184
8,CCTCTGTA,0.0279
9,GATCGTCC,-0.151
10,CACATACA,-0.107
11,GCCGTTTA,0.465
12,AAGGAAAG,-0.171
13,AAACGGTG,0.386
14,GGACGAAA,-0.0427
15,CTCCGTAA,0.285
16,GAGCTTGC,-0.231
17,GCACTGGA,-0.0891
18,AGATGGCC,-0.176
19,ACCGACGG,0.108
20,AGTCAAGG,-0.208
21,AGGGGCCA,-0.215
22,CATCCTAC,-0.0778
23,GGTAAAAC,0.0926
24,AGTCGTAC,0.452
25,TCGTAACA,0.404
26,TATCGTAA,0.384

row,Sequence,PBM E-score
1,GGAAGTAA,-0.0533
2,ATATAAAC,0.187
3,GTCCCGTA,0.25
4,CATTCACA,-0.114
5,AGGGAACC,-0.104
6,GTTAGCGA,0.194
7,CGTTCAAG,0.407
8,ACACGCTC,0.0594
9,CCACCGAA,-0.00574
10,GCGTACAA,0.324
11,AACGACGT,0.408
12,AAGATCAT,0.0203
13,ACCGCCAG,-0.0637
14,GGTTCGTA,0.445
15,GTGGTTGA,-0.0855
16,ACACTCAT,-0.233
17,CTTCGTAA,0.427
18,ATACGACA,0.477
19,CGTATAAC,0.478
20,CCTGCAAA,-0.0886
21,CCGGTACG,0.421
22,CTGGGGCA,-0.2
23,AGCGAACA,0.19
24,ACTCGTTG,0.198
25,AGAAGCGG,-0.222
26,GACGTAGC,0.0263

row,Sequence,PBM E-score
1,ATCATCTA,-0.0847
2,CACGTTTA,0.363
3,GATTCGCA,0.131
4,AGTTTAGC,0.00286
5,AGGGAACG,0.39
6,AAAGAAGT,-0.0114
7,CGTATGAC,0.42
8,AACGCAAT,0.138
9,AGCGTTTC,0.0667
10,TAATGCTA,-0.11
11,AGGTATAA,0.198
12,ATTCGTTA,0.346
13,CGTCGGGC,-0.231
14,CGCATAGC,0.265
15,GATCCAGA,0.0551
16,CCTTAGCA,-0.336
17,CTTCGTCC,-0.316
18,ACTTCAGC,-0.178
19,ACCACCTG,-0.0336
20,CCCTGTAG,-0.234
21,CCGTTAAA,0.33
22,GGAAACAA,-0.0508
23,ACGAGTCT,0.293
24,GATTCCCC,-0.214
25,ATACGAAG,0.476
26,TAGCTAAA,0.119

row,Sequence,PBM E-score
1,GGATCGAA,0.211
2,CCTAAACG,0.472
3,CGTCGTAA,0.457
4,ACCCTCTG,-0.236
5,CACGACTA,-0.0651
6,GCACGATA,-0.0168
7,CAGAAAGA,-0.00388
8,ACGCATAA,0.172
9,GTGGATAA,-0.151
10,CCAGGATA,0.0403
11,GCACGAAA,0.127
12,ATGTCATG,-0.0317
13,GTCTGGAA,-0.122
14,AGTACGGC,0.299
15,AAAAACGT,0.0237
16,CACAGTGA,-0.0917
17,ACCGACGT,0.238
18,AGAAACGC,-0.037
19,ATAGAGGC,-0.0461
20,CCGTCGTA,0.457
21,AGACGGTG,-0.109
22,AAAGAAGG,-0.138
23,CGCTGGAA,-0.186
24,AGTATGAC,0.0571
25,AGTTCAGA,-0.0704
26,ATATATCC,0.0459

row,Sequence,PBM E-score
1,ATTCGTCC,0.0624
2,CGATACGC,0.267
3,ACCGTACA,0.39
4,CCTGAACA,-0.0282
5,GCTACGAC,0.379
6,AGCCATAT,0.0338
7,ATACGGTA,0.406
8,CGTAAGAG,0.316
9,GATCGTGC,0.0519
10,ATACGAGG,0.487
11,TAATACCA,-0.0667
12,GAGGGGAC,-0.152
13,ACTGTCCA,-0.0712
14,GAACGACA,0.437
15,AAGAACGA,0.408
16,AATACGTG,0.155
17,ATGTTAGG,-0.00946
18,AAGAGGAC,-0.242
19,ACATTTTA,0.187
20,AGCTTTTA,0.163
21,CCGAGGCG,0.129
22,ATGTACGA,0.472
23,CGATCGAA,0.24
24,ATTGTGCC,-0.149
25,AGTGAGAG,-0.279
26,ATGTATAA,0.0845

row,Sequence,PBM E-score
1,GTGAACGA,0.453
2,ATCTAAGA,-0.179
3,AACGTCAC,-0.0182
4,GATACAAA,0.106
5,CACGAGAG,0.0635
6,GTAGTAGA,-0.0548
7,CCCGTACC,0.383
8,AATTAACG,0.272
9,ACCGAGTA,0.25
10,GAAACGCC,0.0519
11,GCTCTCAC,-0.32
12,ACTGTACC,-0.077
13,ATTATACC,0.144
14,AAGAACGG,0.0306
15,CACGACGA,0.126
16,AGTTCAAC,0.00196
17,AGCCACAC,-0.00233
18,GACTGGAC,-0.215
19,GAACTGCA,-0.0845
20,GTTGTCAA,-0.00594
21,CCGGCTAA,-0.199
22,CCGAGAAC,0.117
23,ATTATACG,0.482
24,TACAGGAA,0.0741
25,GTCGGTTA,0.337
26,GCCGTACA,0.4

row,Sequence,PBM E-score
1,GGTCGTAA,0.421
2,CAACAAGC,-0.163
3,AATAAACT,-0.0754
4,GCGAGCTA,0.207
5,CGTTAACA,0.274
6,TAAATTGA,-0.0257
7,CGCTTACC,0.301
8,AGTTACGG,0.0766
9,ACGTATGA,0.243
10,AACGAATG,0.416
11,AAGGAACG,0.347
12,ATACGGGA,0.382
13,CCTCGTCC,-0.3
14,ATTCGTGA,0.0183
15,TACGAATA,0.415
16,GGCAAGGA,-0.205
17,CCCTACTA,-0.242
18,GGTAACGA,0.346
19,CGCCGTAA,0.285
